Among the data in PubChem BioAssay (Tox21) are Potency and activity change, negative = cytotoxicity values, retold here.

Results filed as inconclusive are left out. A call without a number means that no potency is given here. The source made the active and inactive calls. The call rests on the fitted dose curve.
Potency means the concentration at half of the fitted maximal effect.

A short description of this test: p53 small molecule agonists, cell-based qHTS assay with human liver microsomes: qHTS cell viability counter screen (AID 1963579). Further: nearly all actives have a fitted effect of over 45% in size. To be noted: p53RE-bla HCT-116 viability, ATP luminescence, 16 h, HLM; series mostly up to 66 µM. From the text:
National Center for Advancing Translational Sciences [NCATS]
Division of Preclinical Innovation [DPI]
U.S. Environmental Protection Agency [EPA]
National Institutes of Environmental Health Sciences [NIEHS]
National Toxicology Program [NTP]
U.S. Food and Drug Administration [FDA]
p53, a tumor suppressor protein, is activated following cellular insult, including DNA damage and other cellular stresses. The activation of p53 regulates cell fate by inducing DNA repair, cell cycle arrest, apoptosis, or cellular senescence. The activation of p53, therefore, is a good indicator of DNA damage and other cellular stresses. […] The activation of the reporter gene under culture conditions can be detected by fluorescence intensity. This cell line was used to screen the Tox21 10K compound library in the condition of presence of human liver microsomes and to identify agonists that activate the p53 signaling pathway after in vitro metabolic activation (Ooka et al., Archive of Toxicology 96:1975-1987, 2022).
Tox21 Assay Protocol Summary:
The p53RE-bla cells were dispensed at 4,000cells/3ul/well in 1536-well black-clear bottom plates. After the assay plates were incubated at 37 C, 5% CO2 incubator for 5 hours, 23 nL of compounds dissolved in DMSO, positive controls or DMSO only was transferred to the assay plate. Following compound addition, 3 uL of human liver microsomes (XenoTech, Kansas City, KS) at final concentration of 0.5 mg/mL and 1uL of B-Nicotinamide adenine dinucleotide 2'-phosphate (NADPH) at final concentration of 0.5 mg/mL were transferred to the assay plate. The plates were incubated at 37 C for 16 hours. 1 uL of LiveBLAzer detection mixture was added to each well and the plates were incubated at room temperature in the dark for 2 h. Fluorescence intensity at 460 and 530 nm emission and 405 nm excitation were measured by an Envision plate reader. For cell viability readout that measures cytotoxicity, 4 ul/well of CellTiter-Glo reagent was added into the assay plates using a Flying Reagent Dispenser. After 30 min incubation at room temperature, the luminescence intensity in the plates was measured using a ViewLux plate reader.
`CC1(C)[C@H]2CC[C@]1(C)C(=O)C2`: the Potency result was “inactive”. `O=C(O)Cc1c(Cl)ccc(Cl)c1Cl`: the Potency result was “inactive”. Take `O=C(c1ccco1)N1CCNCC1`: the Potency result is “inactive”.

`COc1cc2c(cc1N)oc1ccccc12`: the Potency was 33.1 µM (active). For `CCOC(=O)CC`, the Potency result was “inactive”. On to `CCC(C)c1cc([N+](=O)[O-])cc([N+](=O)[O-])c1OC(=O)OC(C)C` (stereo not given), for which the Potency entry was “inactive”. Consider `OCC(F)(F)F`, for which the Potency was 38.3 µM (active). In the case of `Cc1cn[nH]c1`, the Potency entry was “inactive”. As to `O=C(CCN1CCC(c2ccccc2)C1)c1ccc2c(c1)OCCO2` (stereo not given), the Potency entry is “inactive”.

For `C=CC/C=C/C/C=C/C/C=C/C`, the Potency result was “inactive”.

For the compound `CCN1CCCC1CN` (stereo not given), the Potency result is “inactive”. `Cc1ccc(O)cn1`: the Potency result is “inactive”. With `CCN(CC)CCNC(=O)COc1ccc(Cl)cc1`, the Potency result was “inactive”. Still for that read-out and setting: as for `Nc1nc(Cl)nc2c1ncn2[C@@H]1O[C@H](CO)[C@@H](O)[C@@H]1F`, the entry is “inactive”; as for `CC(CO)(CO)C(=O)O`, “inactive”; as for `CCCCCCCCCCCC[N+](C)(C)CC(=O)[O-]`, “inactive”.

Regarding `COCCC(=O)OC`, the Potency result is “inactive”. As for `O=CN1CCCCC1`, the Potency result was “inactive”.

`Nc1ccn([C@@H]2O[C@H](CO)[C@@H](O)C2(F)F)c(=O)n1`: the Potency result is “inactive”. The same measure, in the same setting: then `CC1(C)CC(N)CC(C)(C)N1`, with “inactive”. Turning to `Nc1nc(CC(=O)O)cs1`, the Potency result is “inactive”. Consider `O=NN(CCCl)C(=O)NC1CCCCC1`, for which the Potency entry was “inactive”. With `COc1ccc2c(c1)C(=O)N(CCc1ccc(S(=O)(=O)NC(=O)NC3CCCCC3)cc1)C(=O)C2(C)C`, the Potency result was “inactive”. As to `Clc1ccc2n[nH]nc2c1`, the Potency result was “inactive”. In the case of `O=C(O)c1cccc(O)c1`, the Potency entry was “inactive”. Same read-out and setting: as for `CC(C)(O)C(=O)c1ccccc1`, the entry is “inactive”; as for `CCOC(=O)CCc1ccccc1`, “inactive”. For the compound `Nc1ccc(S(=O)(=O)Nc2ccnn2-c2ccccc2)cc1`, the activity change, negative = cytotoxicity is 1.97% [at 13.5 µM] (inactive). `CCCC(c1cc(C(C)(C)C)c(O)cc1C)c1cc(C(C)(C)C)c(O)cc1C`: the Potency was 9.24 µM (active). Turning to `CCCCCCCCCCCC(=O)NCCCN(C)C`, the Potency is 45.8 µM (active).

Regarding `OCCN(CCO)CCN(CCO)CCO`, the Potency result is “inactive”. Consider `COc1cc(C(=O)NS(=O)(=O)c2ccccc2C)ccc1Cc1cn(C)c2ccc(NC(=O)OC3CCCC3)cc12`, for which the Potency entry was “inactive”. For the compound `C=C(C)C1CCC(C)CC1O` (stereo not given), the Potency result is “inactive”. Consider `c1cc[nH]c1`, for which the Potency result was “inactive”. For the compound `Cc1cnc(NS(=O)(=O)c2ccc(N)cc2)nc1`, the Potency entry is “inactive”. The same measure, in the same setting: as for `O=C(OC1C[C@H]2CC[C@@H](C1)[N+]21CCCC1)C(O)(c1ccccc1)c1ccccc1` (stereo not given in full), the entry is “inactive”; as for `C/C(=N/NC(=O)c1ccncc1)C(=O)O`, “inactive”. For `O=c1cc(-c2ccccc2)oc2ccc3ccccc3c12`, the Potency result was “inactive”. On the same count and under the same terms, then `CCCCN(CCCC)C(=O)N(CCCC)CCCC`, with “inactive”; and `Clc1cc(Cl)c(Cl)nc1Cl`, with “inactive”.
